Each structure is given as a SMILES string. About 83,000 compounds went through this panel and 20% of them were active in at least one assay; those are over-represented in the sample as a whole.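 Growth was measured after 48 h exposure to one concentration of compound in 96-well plates. Values under 10 count as active.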 Values without a mark were called inactive. Activity calls are given as the source filed them.

Holding throughout (assay): NCI-60 one-dose screen, 48 h (100 = growth as untreated, 0 = no growth, -100 = all killed)
What all share (settings): 10 µM unless noted

Assay [1] has as its system SK-MEL-2 melanoma.
Assay [2] relates to EKVX NSCLC.
Assay [3] has as its system SN12C renal.
Assay [4] relates to UO-31 renal.
Assay [5] relates to TK-10 renal.
Assay [6] concerns ACHN renal.
In assay [7] the test system is CAKI-1 renal.
Assay [8] deals with A498 renal.
The test system of assay [9] is CCRF-CEM leukemia.
In assay [10] the test system is MOLT-4 leukemia.
Assay [11] has as its system SR leukemia.
Assay [12] has as its system RPMI-8226 leukemia.
The test system of assay [13] is OVCAR-8 ovarian.
Assay [14] concerns OVCAR-5 ovarian.
The subject of assay [15] is OVCAR-4 ovarian.
The test system of assay [16] is SK-OV-3 ovarian.
In assay [17] the test system is IGROV1 ovarian.
Assay [18] relates to OVCAR-3 ovarian.
The subject of assay [19] is HS 578T breast.
For assay [20], the system named is NCI/ADR-RES ovarian.

As for `Cc1ccc2nc(/C(C#N)=C(/CCCO)NC(Cc3ccccc3)C(=O)OCc3ccccc3)[nH]c(=O)c2c1` (stereo not given), the growth is 96.8% in assay [1]; 95.6% in assay [2]; 103% in assay [3]; 112% in assay [4]; 126% in assay [5]; 107% in assay [6]. For the same molecule, the growth in [7] was 90.2%; in [8], 210%; in [9], 164%; in assay [10], 112%; in assay [11], 92.3%; in assay [12], 114%. Besides, the growth was 120% in assay [13]; 89.2% in [14]; 125% in [15]; 106% in assay [16]; 127% in [17]; 110% in assay [18]. Further, the growth was 183% in [19] and 32.6% in assay [20].
For the molecule `Cc1ccc(-c2nc3nc(-c4ccccc4)nc(N4CCCN(S(C)(=O)=O)CC4)c3o2)cc1`, the growth in assay [1] is 86.2%; in [2], 93.7%; in assay [3] it was 71.8%; in [4] it was 59.3%; in assay [5], 66.9%; in [6] it was 46.1%. Moreover, the growth in assay [7] is 63.4%; in assay [8], 94.3%; in assay [9] it was 63.9%; in assay [10] it was 56.3%; in [11], 30.8%; in assay [12], 92.5%. Also, the growth in assay [13] was 50.7%; in [14], 92.5%; in assay [15], 48.2%; in assay [16] it was 81.3%; in [17], 75.7%; in [18], 83.4%. Moreover, the growth in assay [19] was 86.5%; in assay [20], 56.2%.
Take `Cc1ccc(NC(=O)Cn2c(Br)nc3c2c(=O)n(C)c(=O)n3C)cc1`: the growth in assay [1] was 84.9%; in [2], 55.5%; in assay [3], -30% (active); in assay [4], 14.1%; in [5], 9.94% (active); in assay [6], -66.6% (active). Besides, the growth in assay [7] was 53%; in assay [8] it was -6.02% (active); in assay [9] it was 40.7%; in assay [10] it was 58.8%; in assay [11] it was 12%; in assay [12], 38.5%. For the same molecule, the growth in [13] was 28.4%; in [14], 27.9%; in [15], -44.9% (active); in assay [16], 5.9% (active); in assay [17], 33.1%; in [18], -19.8% (active). The growth was 8.55% (active) in assay [19] and 4.04% (active) in assay [20].
Take `COc1ccc(/C(C)=C(\c2ccc(Cl)cc2)c2ccc(OCCN3CCCCC3)cc2)cc1`: the growth in [1] is 56.2%; in [2], 69.1%; in assay [3] it was 69.2%; in assay [4], 48.1%; in [5], 95.7%; in assay [6] it was 77.3%. Besides, the growth was 37.2% in assay [7]; 86.8% in assay [8]; 37.5% in assay [9]; 41.6% in [10]; -7.55% (active) in assay [11]; 7.75% (active) in [12]. The growth in assay [13] is 69.6%; in assay [14] it was 67.9%; in [15], 59.9%; in assay [16], 77.5%; in assay [17], 64.5%; in assay [18], 74.9%. The growth in assay [19] is 63.6%; in [20], 76.8%.
In the case of `CCNc1ccc(-c2nc3ccccc3n3cccc23)cc1`, the growth in assay [1] was 87.9%; in assay [2], 71%; in assay [3], 78%; in [4], 51.6%; in assay [5], 82.7%; in assay [6], 73.9%. For the same molecule, the growth in assay [7] was 57%; in [8], 62.5%; in assay [9], 68.2%; in [10], 71.2%; in [11] it was 76.4%; in [12], 85.2%. For the same molecule, the growth in assay [13] is 80.9%; in [14] it was 71%; in assay [15], 72.7%; in assay [16], 72.4%; in [17] it was 64%; in [18], 78.7%. Besides, the growth is 78.6% in [19] and 80.6% in assay [20].
With `Cc1nnc(-c2ccc3c(c2)nc(/C=C/c2ccccc2)n3C2CCCCC2)o1`, the growth in [1] is 82%; in assay [2], 86.8%; in assay [3], 90.1%; in assay [4], 58.2%; in assay [5], 104%; in [6], 54.7%. The growth in [7] is 112%; in assay [8] it was 97.8%; in [9], 53.8%; in [10] it was 43.4%; in [11] it was 46%; in assay [12] it was 44.3%. Moreover, the growth in assay [13] is 80.2%; in [14] it was 125%; in assay [15], 82.3%; in assay [16], 64.8%; in assay [17], 77.1%; in assay [18], 75.4%. The growth in assay [19] is 90.3%; in assay [20], 85.2%.
`Cc1ccc(C(=O)Nc2cccc(C#Cc3cccc4[nH]nc(N)c34)c2)cc1C(F)(F)F`: the growth is 29.2% in assay [1]; 92.4% in [2]; 65.2% in [3]; 36.7% in [4]; 86.6% in assay [5]; 44.7% in assay [6]. Also, the growth in assay [7] is 120%; in [8], 81.2%; in assay [9], 52.9%; in assay [10], 45%; in assay [11], 69.3%; in assay [12], 66.9%. Moreover, the growth in assay [13] is 72.1%; in assay [14] it was 59.9%; in assay [15], 66.6%; in assay [16], 84.3%; in assay [17], 17.9%; in assay [18], 82.7%. In addition, the growth is 47.4% in assay [19] and 74.1% in assay [20].
On to `CCOC(=O)c1c(C)nc2c(c1N)CC(=O)N2Cc1ccc(OC)cc1`, for which the growth was 51.2% in assay [1]; 47.7% in [2]; 41.1% in assay [3]; 33.8% in [4]; 0.0562% (active) in assay [5]; 28.4% in [6]. Further, the growth is 76.4% in assay [7]; 63.5% in [8]; 117% in assay [9]; 90.3% in assay [10]; 56.2% in assay [11]; 67.1% in [12]. For the same molecule, the growth in [13] was 13.6%; in assay [14], 80.4%; in [15], 7.06% (active); in assay [16], 8.96% (active); in assay [17], 46.4%; in assay [18] it was 16.4%. Besides, the growth in assay [19] is 29.4%; in assay [20], 34.4%.

The record behind these values is PubChem BioAssay (NCI).
